Experimental data from PubChem BioAssay AID1454 (National Center for Advancing Translational Sciences (NCATS), 2008).
The whole screen tested about 130,000 compounds, of which about 550 (0.42%) were called active. Another 4% or so got no clear call; they are omitted. The call rests on the fitted dose curve; in most records, active means well fitted inhibition curve with a large enough effect; inconclusive means small, poorly fitted or top-dose-only effect, or effect the other way; inactive means flat fitted curve, though single readings scatter. The full list was thinned out, with actives kept by preference.
Potency means the concentration at half of the fitted maximal effect.

Assay: qHTS Assay for Inhibitors of the ERK Signaling Pathway using a Homogeneous Screening Assay; Stimulation with EGF; further: nearly all actives have a fitted effect of over 55% in size
Conditions: HEK293-V1b, EGF-stimulated phospho-ERK AlphaScreen; series mostly up to 57.5 µM; activity change, negative = inhibition: at the top concentration
Text: NIH Chemical Genomics Center [NCGC]
NIH Molecular Libraries Screening Centers Network [MLSCN]
Assay Submitter (PI): Dr. Wei Zheng, NCGC/NIH
The Ras/extracellular-signal-regulated kinase (ERK) mitogen activated protein (MAP) kinase signaling pathway (ERK1/2 cascade) plays a key role in transmitting signals from the cell surface to the nucleus (Nishida and Gotoh 1993; Chang and Karin, 2001). The cascade is initiated by the small G-protein Ras, which recruits Raf from the cytosol, where activation occurs. Alternatively, this pathway can be activated by elevating intracellular cAMP, or by activation of a receptor tyrosine kinase as epidermal growth factor receptor.
Activation of the ERK pathway is essential in increased cell division and cell survival. Sustained and constitutive activation of the ERK pathway, however, has been linked to uncontrolled cell proliferation, increased cell survival, and tumor progression. Thus, the ERK has been as an attractive target for cancer chemotherapy in the past few years (Sebolt-Leopold and Herrera, 2004). Given its physiological and pathological importance, assessment of ERK phosphorylation has been broadly performed in both basic research and drug discovery. Most assays for the measurement of ERK phosphorylation use the antibody-based detection methods, such as western blot and ELISA. These assays require multiple reagent additions with cell wash steps and are not suitable for high throughout screening.
The current cell-based ERK phosphorylation assay was performed using AlphaScreen platform. AlphaScreen is a two bead-based proximity-dependent chemical energy transfer luminescent assay platform. The assay reagents (ERK SureFire(TM) kit) were supplied from TGR BioSciences (Australia). In the presence of specific antibodies, phosphorylated ERK will bring "donor" and "acceptor" beads to a proximity range (<200 nm), and subsequently lead a chemical luminescent reaction upon exciting donor beads with 680 nm laser. To exclude the assay-related false positives, we used a biotinylated rabbit IgG to perform counter-screen. The biotinylated antibody mimics the phosphorylated ERK1/2 for bringing streptavidin coated beads and protein-A coated beads to a proximity range for the AlphaScreen detection.
NCGC Assay Protocol Summary:
HEK293 cells stably expressing type-1 vasopressin receptor (V1b) were maintained in DMEM medium (Invitrogen, Carlsbad, CA) at 37C under a humidified atmosphere containing 5% CO2 and 95% air. The medium contained 10% FBS, 2 mM L-glutamine, non-essential amino acid, pyruvate and 50 U/ml penicillin and 50 ug/ml streptomycin (Invitrogen). The aliquots of frozen cells were stored at -135C and used for the compound screening. All compounds were screened as titrations from 0.6 nM to 46 uM final concentration. Epidermal growth factor (EGF) was used to stimulate the ERK phosphorylation pathway. The ERK phosphorylation in cells was determined using an AlphaScreen assay kit provided by […]. Data were normalized to the controls for basal activity (DMSO only) and 100% activation (25 nM EGF). AC50 values were determined from concentration-response data modeled with the standard Hill equation.
(1) Seed 4 ul/well of resuspended frozen HEK293 cells containing 2000 cells in white 1536-well plates for overnight with 1% FBS at 37C under a humidified atmosphere containing 5% CO2 and 95% air.
(2) Add 23 nL compounds in DMSO solution. The final titration was 0.6 nM to 46 uM.
(3) Incubate at 37C for 30 min.
(4) Dispense 0.5uL EGF (25 nM in final)
(5) Incubate at 37C for 5 min.
(6) Dispense 0.5uL of 1:2 diluted 5x lysis buffer.
(7) Incubate at 37C for 10 min.
(8) Dispense 1.5uL of mixture of activation buffer and reaction buffer with AlphaScreen beads (streptavidin donor beads and protein-A acceptor beads, 10 ng/well for each).
(9) Incubate at room temperature for 5 hr.
(10) Detect the assay plate in an EnVision plate reader (PerkinElmer) using the AlphaScreen detection mode.
[…]
In the case of N#Cc1c(Cl)c(Cl)c(Cl)c(C#N)c1Cl, the Potency is reported as 3.98 µM (active). With CNC(=O)Nc1ccc(C(O)(C(=O)OC)C(F)(F)F)cc1 (stereo not given) the “activity change, negative = inhibition” value was -23.3% (inactive). With CCCCCCCCCCCCn1ccc(=N)cc1 the Potency was 22.4 µM (active). In the case of CN1CCN(/N=C/c2c[nH]c3ccccc23)CC1, the “activity change, negative = inhibition” value is reported as -3.79% (inactive). With O=c1[nH]c(=O)n(-c2ccc(F)cc2)c(O)c1C=NCCN1CCCCC1 the “activity change, negative = inhibition” value was -5% (inactive). In the case of CCCCC(=O)N/N=C/c1c(O)n(-c2ccccc2)c(=O)[nH]c1=O, the “activity change, negative = inhibition” value is reported as -2.47% (inactive). For C1CC[C@H]([C@@]23C[C@H](C[C@H]4CCCN[C@H]42)[C@@H]2CCCCN2C3)NC1, the activity change, negative = inhibition was -0.522% [at 11.5 µM] (inactive). With O=c1[nH]c(=O)n(CCc2ccc(F)cc2)c(O)c1/C=N/N1CCCCC1 the “activity change, negative = inhibition” value was -5.95% (inactive). With O=C1CC(=O)N(Cc2ccccc2)C(=O)N1CCCCCCN1C(=O)CC(=O)N(Cc2ccccc2)C1=O the “activity change, negative = inhibition” value was -1.77% (inactive). In the case of Fc1ccc(C2N3CCCN23)cc1 (stereo not given), the “activity change, negative = inhibition” value is reported as 3.92% (inactive). With COC1=C[C@]23CCCN2CCc2cc4c(cc2[C@@H]3[C@@H]1O)OCO4 the activity change, negative = inhibition was -6.17% [at 11.5 µM] (inactive). For CC(=O)Cc1ccc(OC(C)C)cc1, the “activity change, negative = inhibition” value was 10.3% (inactive). With CCCCC/C=C\C/C=C\C/C=C\C=C\[C@H](CCCC(=O)O)OO the activity change, negative = inhibition was -6.51% [at 11.5 µM] (inactive). In the case of Cc1cc(-c2n[nH]c(=S)n2-c2ccc(C)c(C)c2)no1, the Potency is reported as 3.98 µM (active). For COc1ccc(-n2c(O)c(C(C)=Nc3ccc4c(c3)CCC4)c(=O)[nH]c2=O)cc1, the “activity change, negative = inhibition” value was -0.92% (inactive).
